Source: PubChem BioAssay (NCI)
About 83,000 compounds went through this panel and 20% of them were active in at least one assay; those are over-represented in the sample as a whole.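 Each cell line was grown in a 96-well plate and treated with one concentration of compound for 48 hours. Values below 10 were considered active.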 Unmarked numbers belong to inactive results. The source made the active and inactive calls.

Tests used:
Assay in all cases: NCI-60 one-dose screen, 48 h (100 = growth as untreated, 0 = no growth, -100 = all killed)
Settings in all cases: 10 µM unless noted
[1] = test system: NCI-H23 lung
[2] = test system: NCI-H226 lung
[3] = test system: NCI-H322M lung
[4] = test system: HOP-62 NSCLC
[5] = test system: NCI-H460 lung
[6] = test system: HOP-92 NSCLC
[7] = test system: NCI-H522 lung
[8] = test system: A549/ATCC NSCLC
[9] = test system: 786-0 renal
[10] = test system: COLO 205 colon
[11] = test system: DU-145 prostate
[12] = test system: MALME-3M melanoma
[13] = test system: MDA-MB-231 breast
[14] = test system: RXF 393 renal
[15] = test system: SF-268 CNS
[16] = test system: SF-295 CNS
[17] = test system: SF-539 CNS
[18] = test system: UACC-257 melanoma
[19] = test system: M14 melanoma
[20] = test system: K-562 leukemia

Compound	growth [1]	growth [2]	growth [3]	growth [4]	growth [5]	growth [6]	growth [7]	growth [8]	growth [9]	growth [10]	growth [11]	growth [12]	growth [13]	growth [14]	growth [15]	growth [16]	growth [17]	growth [18]	growth [19]	growth [20]
FC(F)(F)c1cn(CC2CNC2)c2ncnc(Cl)c12	104%	102%	111%	102%	105%	114%	89.7%	94.3%	107%	106%	108%	122%	100%	112%	99.2%	100%	109%	85.6%	109%	
CC1(C)N=C(N)N=C(N)N1c1ccc(F)c(C(F)(F)F)c1	29.4%	54.1%	51.9%	21.7%	21.6%	45.4%	-8.07% (active)	9.86% (active)	-4.42% (active)	79.8%	38.5%	74.1%	73.5%		23.2%	19.5%	23.2%	25.2%	24%	16.9%
Cc1cccc(NC(=O)CCc2ccc(N3C(N)=NC(N)=NC3(C)C)cc2)c1	30.6%	100%	42.7%	24%	19.8%	32.5%	0.83% (active)	11.8%	-7.98% (active)	73.6%	50.9%	47.2%	63.4%		33.8%	64.9%	23.9%	28.2%	64.8%	23.3%
CC(CN(C)C)CN1c2ccccc2CCc2ccccc21 (configuration not stated)	83.3%	100%	77.1%	96.4%	103%	38.9%	80.2%	94.4%	64.3%	46.1%	106%	88.8%	85.9%		93%	87.5%	90.5%	105%	52.3%	65.4%
Cc1ccc(-c2cc(-c3nnc(SCC(=O)c4ccccc4)o3)c3ccccc3n2)cc1	97.1%	94.5%	90.3%	108%	98.3%	96.6%	87.7%	91.4%	92.8%	111%	95.2%	107%	117%		88.9%	99.1%	94.2%	114%	97.2%	93.2%
CCC1CN2C(=N1)c1ccccc1-c1cc(Cl)ccc12 (configuration not stated)	23.4%	-40.2% (active)	28.3%	5.88% (active)	-18.9% (active)	-12.2% (active)	-28.5% (active)	-21.7% (active)	-35.4% (active)	18.4%	17.4%	-4.57% (active)	47.9%		25%	12%	17%	-28.8% (active)	21.7%	2.32% (active)
Nc1c(C(=O)O)[nH]c(=O)[nH]c1=O	103%	93.8%	102%	108%	104%	104%	84.3%	71.9%	104%	115%	110%	110%		93.5%	98.7%	99.7%	103%	75.7%	103%	86.9%
Nc1nc2ccc(CNc3ccc(C(=O)NC(CC(=O)O)C(=O)O)cc3)cc2c(=O)[nH]1 (configuration not stated)	31.7%	57.4%	55.7%	26.5%	24.4%	64.1%	-0.0288% (active)	11%	7.57% (active)	85.4%	44.9%	71.7%	120%		40.1%	29.8%	38.4%	42.3%	32.8%	12.2%
